According to ChEMBL document CHEMBL3988442, “University of Dundee, Small-Polar-MMV Screening Library” (2021):
About 13,000 (27%) of roughly 48,000 compounds showed an effect of 50% or more. The list shows a part of the results.

The compounds below were run on Wolbachia pipientis (assay: Anti-Wolbachia Cell-Based Screen). Conditions: 5 µM.
Assay type: functional
Set-up: scale not given: in the data most compounds retested in dose-response had high values

In order of rising “Percent Effect” value:
1. CCN(C)C1COC2(CCN(C(=O)c3cccc(Cl)c3)CC2)C1.O=C(O)C(F)(F)F (centres undefined)  -32.01%
2. CN(C)CCN1CCC2(CCCN(Cc3cccn3C)C2)C1=O.O=C(O)C(F)(F)F.O=C(O)C(F)(F)F (centres undefined)  -29.62%
3. CCN(C)C(=O)c1ccc(N(C)Cc2cc(-c3ccncc3)no2)nc1  -25.61%
4. O=C(O)c1ccnc(-c2ccnc(NCCc3nc4c(s3)CCC4)n2)c1  -20.67%
5. Cc1nn2cc(CCNC(=O)c3cc(C(C)C)nn3C)nc2s1  -16.47%
6. Cc1cccc(COC[C@@]23CCC[C@@H]2CN(S(=O)(=O)N(C)C)C3)n1.O=C(O)C(F)(F)F  -15.69%
7. COCC1CCN(C(=O)c2cc(-c3ccco3)nc3c(Cl)cccc23)C1 (centres undefined)  -13.75%
8. NC(=O)NC(=O)CCn1ccc(-c2ccsc2)n1  -12.21%
9. COc1nc2c(cc1C(=O)NCCc1nc3c(s1)CCC3)CCC2  -9.23%
10. O=C(NC[C@H]1OC[C@@H](N(CC2CC2)CC2CC2)[C@@H]1O)Nc1ccccc1  -9.212%
11. CC(C)[C@H](Nc1cc(-c2ccncc2)nc2ccnn12)C(N)=O  -7.86%
12. CC(C)(C)c1cc(CN2CCOC(CN)C2)n[nH]1 (centres undefined)  -6.517%
13. CC(C)N1CCc2ncn(C)c2C1C(=O)NCCN1CCCC1 (centres undefined)  -5.495%
14. COc1nc2c(cc1C(=O)NCCc1nc(C)c(C(=O)O)s1)CCC2  -5.377%
15. CNC(=O)c1c(C)cccc1NCc1nnc(C2CC2)o1  -4.757%
16. C[C@@H]1CN(c2nc(N)nc3c2CCC3)C[C@]1(C)O  -4.313%
17. C[C@@H]1CN(c2nc(N)nc3c2CCC3)CC[C@@]1(O)C1CCC1  -3.571%
18. CC(C)OC(=O)N1CCCC(c2nccn2Cc2ccncc2)C1 (centres undefined)  -3.54%
19. CN1CC(c2ccccc2)CC12CCN(C(=O)c1cccnc1)CC2 (centres undefined)  -3.135%
20. O=C(c1cnn[nH]1)N(Cc1ccncc1)CC1CCCO1 (centres undefined)  -2.849%
21. COCCN1CCC2(CCCN(C(=O)c3ccoc3C)C2)C1=O (centres undefined)  -2.249%
22. CN(Cc1ccc2c(c1)OCCO2)C(=O)Cn1ccccc1=O  -2.106%
23. CC1(C)CN(Cc2csc(CS(C)(=O)=O)n2)Cc2ccccc21  -1.783%
24. O=C(Cc1cccc(F)c1)N1CCc2ncnc(N3CCCC3)c2CC1  -1.475%
25. CC(NC(=O)NCCCn1cncn1)c1ccccc1Cl (centres undefined)  -1.417%
26. CNC(=O)c1ccc(CNC(=O)c2cc(C(C)C)n(C)n2)cc1  -0.9811%
27. CCN(CC)C(=O)Cn1cc(C(=O)NCCc2nc(C)c(C)s2)nn1  -0.7768%
28. Cc1ccccc1C1CCN(CCn2cc(-c3cccc(O)c3)nn2)C1 (centres undefined)  -0.06043%
29. Cc1ncnc2c1CCN(C(=O)Cc1cccc(F)c1)CC2  0.1924%
30. CCOC(=O)C1CCN(C(=O)CN2CCCC2c2ccsc2)CC1 (centres undefined)  0.9272%
31. CCN(C)CC(C)Cn1cnc(-c2ccccc2)c1-c1cncn1CC (centres undefined)  1.36%
32. Cc1cc(C)n(-c2cncc(NCCNC(=O)C(C)C)n2)n1  1.534%
33. COCCN1CCN(C)C2(CCN(C(=O)c3ccnnc3)CC2)C1=O.O=C(O)C(F)(F)F  1.549%
34. Cc1nc2c(c(N3CCC4(CCCNC4=O)C3)n1)CCC2 (centres undefined)  3.026%
35. COc1ncnc2c1CCN(C(=O)Cc1cccc(F)c1)CC2  3.249%
36. COc1cccc2c1OCC(C(=O)NCCc1nc3c(s1)CCC3)C2 (centres undefined)  3.483%
37. COc1ccc(NC(=O)N2CCN(c3ncccn3)CC2)cn1  4.438%
38. CCCC(=O)N(CCCN1CCOCC1)c1nc2c(C)c(C)ccc2s1.Cl  4.916%
39. COc1ccc(-c2nc(CNC(C)Cn3cccn3)cs2)cc1 (centres undefined)  6.683%
40. CCC[C@@H]1CN(Cc2ccc(C(F)(F)F)nc2)C[C@H]1C(=O)O  8.814%
41. CCCN1CCN(C(=O)c2cccnc2)CC1  10.45%
42. CCc1nc(NCCCn2cccn2)c2c(n1)c(C)nn2C  10.76%
43. Cc1nn(C)c(Oc2cccc(F)c2)c1NC(=O)C1CCOCC1  12.99%
44. CC(=O)NC1CCN(c2nc(N)nc3c2CCCC3)C1 (centres undefined)  13.41%
45. O=C(Nc1ccccc1OC1CCOC1)c1[nH]nc2c1CCCC2 (centres undefined)  13.6%
46. O=C(O)C(F)(F)F.O=C(c1cccnc1)N1CCC2(CC1)CCN(c1ccsc1)C2=O  13.97%
47. Cc1c(C)n(-c2ccccn2)c2nc3c(c(N)c12)CCCC3  16.56%
48. CC(C)N(C(=O)c1ccccc1-c1nc2c([nH]1)CCNC2)C(C)C  16.68%
49. COCCNc1nc2c(c(NCCc3cccs3)n1)CCNCC2  23.06%
50. Cc1c(C)n(Cc2ccncc2)c2nc3c(c(N)c12)CCCCC3  23.97%
51. COCCN1CCC2(CCN(C(=O)c3ccc(F)cc3)CC2)C1=O  82.71%
52. CN1CCCCc2c1nc1c(c2N)CCCC1  88.26%
53. CN1CCc2c1nc1c(c2N)CCC1  94.13%
54. CN(C)CCN1CCC2(CCN(C(=O)c3cccc(F)c3)CC2)C1=O.O=C(O)C(F)(F)F  96.95%
55. CN1CCCc2c1nc1c(c2N)CCC1  99.68%
56. CN(C)CCN1CCC2(CCN(C(=O)c3ccncc3)CC2)C1=O.O=C(O)C(F)(F)F.O=C(O)C(F)(F)F  99.78%
57. O=C(Cc1cccc(F)c1)N1CCc2ncnc(NC3CC3)c2CC1.O=C(O)C(F)(F)F  106%
58. O=C(Cc1cccc(F)c1)N1CCc2ncnc(NC3CCC3)c2CC1  110%
59. Cc1cc(C(=O)NCCc2nc3c(s2)CCCC3)n(C)n1  113.4%
60. CN(C)CCN1CCC2(CCN(C(=O)c3cccnc3)CC2)C1=O  114%
61. CC(C)c1cc(C(=O)NCCc2nc3c(s2)CCC3)n(C)n1  118.8%
62. CC(C)(C)C(=O)NCCc1cc2nc(-c3ccncc3)ccn2n1  129.3%
63. CC(C)C(=O)NCCc1cc2nc(-c3ccncc3)ccn2n1  130.4%
64. Cc1nc(CCNC(=O)c2cc(C(C)C)nn2C)sc1C  143.4%
